The campaign covered roughly 68,000 compounds. About 2,700 (4%) showed an effect of 50% or more. The full list was thinned out, with strong results kept by preference.

For 110 compounds, INHIBITION results are on record in ChEMBL document CHEMBL4513216, “Probing the Open Global Health Chemical Diversity Library for Multistage-Active Starting Points for Next-Generation Antimalarials” (ACS Infect Dis, 2020).

The test system of the assay is Plasmodium berghei. Briefly: Screen against P. berghei liver stage (PbLuc), transformed with Luciferase, at 2uM. In kind it is functional, HepG2. To be noted: tested at 2 uM.
For `CC(C)N1CC[C@H]2[C@H](C[C@@H](Cn3cccn3)N2c2nccs2)C1`, the INHIBITION is recorded as 34.42%.
The figure for `Cc1cc(N(C)C)nc(C2COCCN2Cc2csc(C)n2)n1` (stereo not given) is -27.45%; for `Cc1ccc(NC(=O)C2CSCN2C(=O)c2ccncc2)c(C)c1` (stereo not given) it is 11.95%.
For `CCOCC(=O)Nc1cccc(Oc2ccccn2)c1`, the INHIBITION was found to be 67.68%.
Under `CN(Cc1ccoc1)C(=O)C1CC(=O)N(Cc2ccncc2)C1` (stereo not given) stands 10.91%; under `Cc1cnn(CC(C)NCc2nc(-c3cccs3)no2)c1` (stereo not given), -41.76%; under `CC(CNC(=O)CCCc1ccccn1)c1ccsc1` (stereo not given), 18.85%.
On to `COc1ccccc1C1CCCN1CC(=O)N1CCC(C(N)=O)CC1` (stereo not given), for which the INHIBITION is on record as 50.32%.
Regarding `Cn1cccc1C(=O)N1CCc2c(CNS(C)(=O)=O)cncc2C1`, the INHIBITION is reported as 6.66%.
For `CC(c1ncc(-c2ccccc2)o1)N1CCN(C(=O)C(C)(C)C)CC1` (stereo not given), the INHIBITION is given as -18.71%.
With `NC(=O)c1ccc(CNC(=O)Nc2cn[nH]c2)cc1`, the INHIBITION is listed as 26.06%.
In the case of `CN1CCC2(COCCN(Cc3cccc(C#N)c3)C2)C1` (stereo not given), the INHIBITION is 16.03%.
For the compound `CCc1ccc(O)c(C(=O)N2CCN(CC(=O)N(C)C)CC2)c1`, the INHIBITION was found to be 55.26%.
Under `O=C(NCc1nnc2n1CCC2)N1CCC2(CCCCC2)CC1` stands 26.74%; under `O=C(NC1CCc2[nH]c(=O)ccc2C1)C1CCOCC1` (stereo not given), 0.79%.
For `CN(C)CC(=O)N1CCOCC(Cc2ccccn2)C1` (stereo not given), the INHIBITION is 54.44%.
For the compound `Cc1ccc(Nc2nccc(C3CCCN(CC(=O)N(C)C)C3)n2)nc1` (stereo not given), the INHIBITION is given as -28.81%.
Under `CNC(=O)c1cn[nH]c1C1(C)CCCN(Cc2ccccn2)C1` (stereo not given) stands 19.47%; under `Cc1ccc(NC(=O)c2ccc(=O)n(CC(=O)Nc3nccs3)n2)cc1`, -20.78%; under `CC(Cn1ccnc1)NC(=O)N(C)Cc1ccsc1` (stereo not given), 26.85%.
Under `Cc1cc(CN2C[C@H](N3CCOCC3)[C@@H]3OCCC[C@@H]32)oc1C` stands -0.23%.
The figure for `Cc1cc(C)c(CNC(=O)NCc2ccncc2)c(=O)[nH]1` is 26.76%; for `COCCN(Cc1ccncc1)C(=O)C1COc2c(cccc2OC)C1` (stereo not given) it is 45.82%; for `c1cncc(COCC2CN(Cc3ccncc3)Cc3ccnn3C2)c1` (stereo not given) it is -34.65%.
As to `CN(C)Cc1nnc2n1CCN(Cc1ccccn1)CC2`, the INHIBITION is reported as -16.67%.
Take `Cn1ccnc1CN1CCc2ncnc(N3CCCC(C#N)C3)c2CC1` (stereo not given): the INHIBITION is listed as 23.64%.
The figure for `CCc1cnc(NC2CCc3c(ccc(=O)n3C)C2)nc1` (stereo not given) is -17.39%; for `CCCn1nccc1NC(=O)CN1CCCC1Cn1cc(C)cn1` (stereo not given) it is 50.32%; for `O=C(NCc1ncc(-c2ccccc2)o1)NC1CCC(O)CC1` (stereo not given) it is 13.58%.
Under `CC1(C)CC(C(=O)N2CCC3(CCC(=O)N(C4CC4)C3)CC2)CCO1` (stereo not given) stands -29.52%; under `Cn1ccc2c(C(=O)N3CCN(C(=O)C4CCCC4)CC3)cccc21`, 16.64%.
The figure for `NC(=O)NCC(=O)N1CCC(c2cc(-c3ccccc3Cl)n[nH]2)CC1` is 39.65%; for `CCCNC(=O)CNc1cc(C#N)ccc1OCC` it is -19.76%; for `CN1CCc2ccc(NCc3cccs3)cc2C1=O` it is 50.59%.
As to `CC(NC(=O)CCCOc1ccccc1Cl)c1ccncc1` (stereo not given), the INHIBITION is recorded as -37.84%.
As to `O=C(NCc1nnc2n1CCCCC2)N(CC1CCOC1)C1CC1` (stereo not given), the INHIBITION was determined as -1.21%.
Under `CC(C)C(C)(C#N)NC(=O)Cn1cc(I)cn1` (stereo not given) stands 64.9%; under `CC(C)c1[nH]c2ncccc2c1CN1CCC(O)CC1`, 14.73%; under `CC(C)N(Cc1cccnc1)C(=O)CCSc1ccc(C#N)cc1`, 16.72%.
Under `NC(=O)COc1ccc(CNCc2cc(F)cc(F)c2)cc1` stands 19.7%.
For `CN(C)c1nccc(N2CCO[C@H]3CN(Cc4ccco4)C[C@H]32)n1`, the INHIBITION stood at 28.14%.
Take `COc1ccc(C)cc1CN1CCC(c2cc3ncccc3cn2)CC1`: the INHIBITION is -17.29%.
With `CCc1csc(CNc2nc3c(s2)c(C)nn3C)n1`, the INHIBITION is 28.14%.
On to `CCNC(=O)N(C)Cc1ccc(SC)c(OC)c1`, for which the INHIBITION was determined as -53.99%.
Under `Cn1cc(C(=O)N[C@@H]2CN(Cc3ccoc3)[C@@H]3CCCO[C@@H]32)cn1` stands -6.61%.
Under `Cc1cc2c(cc1C)OC1(C=C2)CCN(CC(=O)N2CCOCC2)CC1` stands 54.2%; under `O=c1[nH]c(NC2CCCC2)nc2nccc(-c3ccsc3)c12`, -18.11%; under `Cc1ccc2cc(C3(O)CCN(C(=O)CN4CCCC4)CC3)ccc2n1`, 8.65%.
The figure for `c1ccc(C2CCCCN2Cc2nc(-c3cnccn3)no2)nc1` (stereo not given) is 6.92%; for `CCCN1CCCC2(CCN(S(=O)(=O)c3cc(C)nn3CC)C2)C1=O` (stereo not given) it is 57.75%.
As to `O=C(c1cc2c(s1)CCC2)N1CCCC1Cn1cccn1` (stereo not given), the INHIBITION is recorded as 17.39%.
Under `CN1CCCC1CCn1ccnc1-c1ccc2ccccc2n1` (stereo not given) stands 5.55%; under `CCn1cnnc1CNC(=O)N1CCN(c2ccccc2OC)CC1`, 33.61%.
The figure for `COc1ccnc(NC(Cc2ccccc2)C(N)=O)n1` (stereo not given) is 33.9%; for `c1cncc(-c2ncnc3c2CCN(Cc2cccs2)CC3)c1` it is 24.42%; for `CC(C)=CCCN1CCN(C)C2(CCC(=O)N(C)CC2)C1` (stereo not given) it is 77.56%.
The figure for `COc1cc(C(=O)NC2COc3ccccc3C2)ccc1OCC(N)=O` (stereo not given) is -3.62%.
For the compound `CCC(=O)N1CCC(Oc2ccc(C(=O)NCCN(C)C)cc2Cl)CC1`, the INHIBITION is 51.96%.
Regarding `COc1cc(N2CCC3(CCN(Cc4nccs4)CC3)C2)ncn1`, the INHIBITION turned out to be 7.71%.
For the compound `Cn1cc(N2CCC(NC(=O)c3c(F)cccc3F)C2=O)cn1` (stereo not given), the INHIBITION is 31.98%.
Under `COCCN1C(=O)[C@@H]2CC[C@H]1CN(C(=O)COc1ccc(F)c(Cl)c1)C2` stands 38.83%; under `Cc1ccc(S(=O)(=O)N2CC[C@@H]3C[C@H](NC(=O)c4ccncc4)[C@@H]32)cc1`, 20.51%; under `CCOCCCNC(=O)C1(C)CCC(=O)N1c1ccccc1OC` (stereo not given), -15.25%.
Consider `CCc1nnc(CN(CC)C(=O)C2CC(=O)N(C3CC3)C2)o1` (stereo not given), for which the INHIBITION is recorded as 10.02%.
Under `Cc1ccc(CN2C[C@H]3C[C@H](C(=O)NCC4CC4)N(C)[C@H]3C2)o1` stands -13.53%.
For `CCn1ncc2[nH]c(-c3cc4c(cc3OC)OCO4)nc21`, the INHIBITION came out at 27.42%.
Under `Cc1cc(-n2nc(C3CC3)nc2-c2csnn2)ccn1` stands -77.53%.
For `CO[C@H]1CN(C(=O)OC(C)(C)C)CC1NCc1ccco1` (stereo not given in full), the INHIBITION is 32.73%.
Take `O=C(CN1CCCC1Cn1cccn1)NC1CCOCC1` (stereo not given): the INHIBITION is 4.41%.
As for `CC(C)(O)CN1CCN(C(=O)c2cccn2Cc2ccncc2)CC1`, the INHIBITION is on record as -51.5%.
For the compound `CCn1ccnc1CNCC1CCCN1c1cccnn1` (stereo not given), the INHIBITION is recorded as 39.92%.
`CCS(=O)(=O)N1CCN(c2cc(-n3cnc(C)c3C)nc(C)n2)CC1`: the INHIBITION was 61.28%.
As to `Cc1nc(CN(C)C(=O)c2ccc(Cn3cnnn3)cc2)cs1`, the INHIBITION is given as 21.57%.
For `O=C(Nc1ccc2c(c1)OCO2)N1CCN(CCn2cccn2)CC1`, the INHIBITION amounted to 43.57%.
With `Cc1cccc(C2(NCCCS(C)(=O)=O)CCCC2)c1`, the INHIBITION is on record as 36.28%.
The figure for `OCCn1nccc1C1CCN(CCOc2ccccc2)CC1` is 39.72%; for `CCN(CC)c1ncc(Cl)c(C(=O)NC2CCC(O)CC2)n1` (stereo not given) it is -2.22%.
For `O=C1NCCCCC1NS(=O)(=O)N1CCCCCC1` (stereo not given), the INHIBITION turned out to be -4.89%.
Under `CC(C)(C)NC(=O)CN1CCCC(c2ccc(C(=O)O)cc2)C1` (stereo not given) stands 31.27%; under `CC(C)CN1C(=O)CO[C@@H]2CNC[C@H]21`, 70.31%.
Turning to `O=C1NCCN1C1CCCN(Cc2nnc(-c3ccc(F)cc3)o2)C1` (stereo not given), the INHIBITION was found to be -43.47%.
As to `CCc1cn[nH]c1C1CCCN(C(=O)c2cnc(NC(C)C)nc2)C1` (stereo not given), the INHIBITION was determined as 56.49%.
Regarding `CCc1nc(CC2CN(c3ncnc4nc(C)cc(C)c34)CCO2)no1` (stereo not given), the INHIBITION is reported as 5.1%.
The figure for `CCn1cnnc1C1CCN(C(=O)c2cccc(OC)c2OC)CC1` is 66.2%.
In the case of `CCc1cc(N2CCC(n3cc(C(=O)NCC(C)C)nn3)CC2)ncn1`, the INHIBITION is given as -71.68%.
Regarding `CCCn1nc(C)c(CNC(=O)c2snnc2C)c1C`, the INHIBITION is recorded as 32.26%.
The figure for `CCCn1cc(CNCC(c2ccc(C)s2)N2CCOCC2)cn1` (stereo not given) is 10.46%; for `Cc1cnn(CC(C)NCc2cccnc2)c1` (stereo not given) it is 8.13%; for `Cc1nc(N2CCCC2)nc2c1CN(C(=O)NC(C)C)CC2` it is 60.05%.
Take `Cc1ccccc1CN1CCC(NCC2CNc3ccnn3C2)CC1` (stereo not given): the INHIBITION was -4.7%.
For the compound `CN(C)Cc1cnc2n1CCN(C(=O)Cc1cccc(F)c1)CC2`, the INHIBITION worked out at 54.82%.
Regarding `Cc1ccc2nc(C)c(C)c(C(=O)NCCCn3ccnn3)c2c1`, the INHIBITION was 56.21%.
The figure for `Cc1ccc2c(c1)N(C(=O)C1CCCOC1)CCC2` (stereo not given) is -13.38%; for `CC(Cn1cccn1)NCc1nc(-c2cccc(Cl)c2)no1` (stereo not given) it is 73.05%.
Under `Cc1noc(C)c1CNC(=O)N(C)C1CCN(c2ccccc2)C1=O` (stereo not given) stands -7.88%; under `Cc1ccc(CN2C[C@H](OCCN(C)C)[C@H]3COC[C@H]32)o1`, 15.36%.
The figure for `CC(=O)N1N=C(c2ccco2)OC1C(=O)NCCc1ccc(F)cc1` (stereo not given) is 58.6%; for `Cc1oncc1C(=O)N1CC[C@H]2[C@H](CO[C@@H]2CNS(C)(=O)=O)C1` it is 11.37%.
Regarding `CC(NC(=O)NCC1(c2ccc(F)cc2)CC1)c1nncn1C` (stereo not given), the INHIBITION worked out at -7.13%.
Under `CC/C=C(/C)C(=O)NS(=O)(=O)c1ccc(C#N)c(C(F)(F)F)c1` stands 57%; under `c1cc(OCc2ccc3c(c2)OCO3)ccc1CNC1CC1`, 1.13%; under `CN(C)c1cccc(C(=O)Nc2cnn(Cc3ccncc3)c2)c1`, -34.79%.
The figure for `O=C1COC2(CCN(Cc3nccs3)CC2)CN1CC1CC1` is 7.86%.
The figure for `COc1ccc(OC)c(CNCc2ccnc(N3CCOCC3)c2)c1` is -28.39%.
Turning to `COC1(CNC(=O)c2ccoc2)CCSC1` (stereo not given), the INHIBITION came out at 28.5%.
On to `O=C1NCC2(CCCN(Cc3cccnc3)C2)Oc2ccccc21` (stereo not given), for which the INHIBITION is on record as 24.06%.
As to `CNc1cc(C2CN(Cc3scnc3C)CCO2)nc(C)n1` (stereo not given), the INHIBITION amounted to -1.07%.
Regarding `CCOC(=O)CSc1ccc(-c2nc(C)no2)cn1`, the INHIBITION turned out to be 70.75%.
Under `CCCc1cc(NC2CCc3ncnn3C2)n2ncnc2n1` (stereo not given) stands 8.91%; under `CN(Cc1ccsc1)C(=O)CN1CCOC(Cn2cncn2)C1` (stereo not given), 46.09%.
